Measured values from paper PMC13494018.
Unmarked numbers belong to inactive results. How the calls were made is not given here.

Molecular target: CD276, Q5ZPR3
Sequence (Q5ZPR3 whole entry): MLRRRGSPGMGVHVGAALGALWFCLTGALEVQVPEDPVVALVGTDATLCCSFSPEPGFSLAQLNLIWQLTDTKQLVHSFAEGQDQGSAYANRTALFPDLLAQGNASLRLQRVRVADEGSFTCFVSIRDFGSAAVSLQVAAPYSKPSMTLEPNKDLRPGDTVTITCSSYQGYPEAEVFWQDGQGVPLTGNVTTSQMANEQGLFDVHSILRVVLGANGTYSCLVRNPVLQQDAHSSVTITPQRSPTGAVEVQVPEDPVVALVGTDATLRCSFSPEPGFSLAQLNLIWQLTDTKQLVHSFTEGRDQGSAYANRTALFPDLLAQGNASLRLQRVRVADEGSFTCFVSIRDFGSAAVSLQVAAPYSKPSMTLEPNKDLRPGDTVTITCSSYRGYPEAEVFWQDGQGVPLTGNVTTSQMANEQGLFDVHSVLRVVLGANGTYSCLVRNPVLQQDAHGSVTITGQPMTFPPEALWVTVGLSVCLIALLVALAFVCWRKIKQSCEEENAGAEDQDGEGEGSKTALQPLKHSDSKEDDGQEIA

Binder	binding in a display sort
design_619_5728adc2-0aea-404f-92dd-a4575c53f550_1087_dldesign_0_cycle1_af2pred (protein) GPEVAERVARSARGIAEVLRGLADSIRAAGGSPAAEERVRAAAEEAERLAREAEEAAGDAEVARRLAEEANRLLQEATAVAMADLQAV	not found
design_619_5728adc2-0aea-404f-92dd-a4575c53f550_521_dldesign_0_cycle1_af2pred (protein) GEEEELKKKQQEVAERAKEAAELAKEAAKLSGQTEVANAVEAAAKQAAAAAEADPSAVESQLKFVEQLLEIALAALAAAKAAAAAA	not found
design_619_5728adc2-0aea-404f-92dd-a4575c53f550_1864_dldesign_0_cycle1_af2pred (protein) MEEEKEKKEKEKLKKAKELLKKAKEMAENVAEYSVGEILRVATEAIRLATEAAKGKLKEEGKKVADEARKVAAEAARRALALQ	not found
design_619_5728adc2-0aea-404f-92dd-a4575c53f550_252_dldesign_0_cycle1_af2pred (protein) AAKEIAKQAQEAGKAAIAAAEALGKAKDPEEAKQMQEIAKALQQNAQAAAKAGDAKVAQAALNALRGLLRNAEAALAAAK	not found
design_619_5728adc2-0aea-404f-92dd-a4575c53f550_1162_dldesign_0_cycle1_af2pred (protein) SPVEQYAKAQADMLKEAAGVDDATAQAFADYIVANPALATQAGAMTVAIVRAADAARAAAAAAAAAAAAAAAA	not found
design_619_5728adc2-0aea-404f-92dd-a4575c53f550_1370_dldesign_0_cycle1_af2pred (protein) AAAAVAANRAAAAATAETYKAKGKAAAADPAAALAYYNAAGLYAGLAKGDPEAEFAKYKAEADALIAAAKA	not found
design_619_5728adc2-0aea-404f-92dd-a4575c53f550_740_dldesign_0_cycle1_af2pred (protein) GAAEEARRLVEEVEAALKEAEAAAAADAAEGLRAAGELAVLAAEAAARALRLGDEEAFRRISAAIARATALAQQLAA	not found
design_619_5728adc2-0aea-404f-92dd-a4575c53f550_1766_dldesign_0_cycle1_af2pred (protein) ADPAALAAIQEQRDKALKEIEEAAKEAKETTEEEARKKIVDAAHTATAQLAQIGVAHPAVAAEAGQAISEILDAGKRALEEAKKNA	not found
design_619_5728adc2-0aea-404f-92dd-a4575c53f550_930_dldesign_0_cycle1_af2pred (protein) GEVKEQAEKELKKLEEAAKKTEEEAKKAAKAGATVAAAQIKATVKAALKNAKELFEKDPEQGLQAAKAALQVAETLLESAKGLIKAA	not found
design_619_5728adc2-0aea-404f-92dd-a4575c53f550_396_dldesign_0_cycle1_af2pred (protein) DEAKKQAEKHYKLAKEHLEKAIASKDEKEAKAHVSRARLNALAAASLDPSVAPEMLAMLKATAEALKDHPEAKAEAEEAAKLVAQLA	not found
design_619_5728adc2-0aea-404f-92dd-a4575c53f550_649_dldesign_0_cycle1_af2pred (protein) GEELAKEVEKKAKEVLEKVKEKAKEIAAKGTPEQAREAKGLVARARAYAIAAVGAARTIPELAKRYLELAKKEAERL	not found
design_619_5728adc2-0aea-404f-92dd-a4575c53f550_1666_dldesign_0_cycle1_af2pred (protein) SEADAAALDELARLAGEVTGKPEEALALAEIAKQDPLALATLAAMARQARAASPEEAAQLARNAFQIMKALA	not found
design_619_5728adc2-0aea-404f-92dd-a4575c53f550_1820_dldesign_0_cycle1_af2pred (protein) AEAAKRAAAEAAVKKAAELAAKADPALAKRILDAKTIAEGISAAFTAAAQLIQKDPELAAEIVKEAEKAA	not found
design_619_5728adc2-0aea-404f-92dd-a4575c53f550_577_dldesign_0_cycle1_af2pred (protein) AESIAREAVAQIAALAAAGVADPAAKGEQATAILQTAAAAQKAIRAAGGPESLLNAVQAAAGAAIAALVA	not found
design_619_5728adc2-0aea-404f-92dd-a4575c53f550_1938_dldesign_0_cycle1_af2pred (protein) AKEEAKKLLEKTKKEAEKAVKEAEAGTPTTAAEQAVKVLEFGKEAVEKARELGDEETAEQIAQVTNEAVAKITKAAIAKAK	not found
design_619_5728adc2-0aea-404f-92dd-a4575c53f550_1867_dldesign_0_cycle1_af2pred (protein) AAEKAALLAAAEATLARAQEVLAQAKKYPEVQPLAAAALGYALAAQGAVLVDPATGKAFLAKAQALLAEAEAQIKALEA	not found
design_619_5728adc2-0aea-404f-92dd-a4575c53f550_1264_dldesign_0_cycle1_af2pred (protein) GEEAAKKAEKAVEALKQGAKEAAKGTPELAANTAKSYITMAKSIAKGAKRADGGEAAKKVEKKAKEAIAEAKKLAKAAA	not found
design_619_5728adc2-0aea-404f-92dd-a4575c53f550_447_dldesign_0_cycle1_af2pred (protein) EELVKKAKEETTKLLEKAKEEAPGLGTLALNSFNNGFKEGVKEAYERLKKLYEWVTANATTPEQKKVAELIKKAYEVAKKAAEA	not found
design_619_5728adc2-0aea-404f-92dd-a4575c53f550_1042_dldesign_0_cycle1_af2pred (protein) DAKEHAERALELAKEAAESGSVALASRAMQELALAINADPALGAEAAKEAAKIFAKNPELAGFGEAAVAIAA	not found
